Rows were chosen to be rich in hits. Some 9.3% of all compounds tested hit in one or more screens of this group.
ELG1 genotoxic – induces genotoxicity in HEK293T cells with luciferase-tagged ELG1. 330,000 tested, 1.3% active. Potency, µM (top dose mostly 46 µM), inactives show top-dose activity change, positive = activation, usual class: activators. HEK293T ELG1-luciferase reporter, luminescence, 16 h; further: % of control where 0% means no effect; nearly all actives have a fitted effect of over 60% in size
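Screening used a luciferase reporter fused to human ELG1 in HEK293T cells. Luminescence was read on a CCD plate imager after 16 hr exposure and 30 min ONE-Glo incubation.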
Rab9 prom act – Rab9 promoter activation; Huh7 Rab9 promoter-luciferase reporter, luminescence, 24 h; AID 485297; 320,000 tested, 2.8% active; Potency, µM (highest dose often 9.22 µM), for the others: at the top dose activation, negative = inhibition, most hits filed as activators; further: % of control where 0% means no effect; nearly all actives have a fitted effect of over 60% in size
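Rab9 promoter-driven luciferase in stably transfected Huh7 cells; 1500 cells/well rested 2 h, exposed to compound in DMSO for 24 h at 37 °C, 5% CO2. Luminescence read 10 min after adding luciferase reagent at ambient temperature.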
NPC1 promoter act – NPC1 promoter activation | Potency, µM (highest dose often 9.22 µM), for inactives: at the top dose activation, actives largely listed as activators | 320,000 tested, 2.4% active | Huh7 NPC1 promoter luciferase reporter, 24 h; further: % of control where 0% means no effect; nearly all actives have a fitted effect of over 60% in size
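Stable NPC1-promoter luciferase Huh7 line; cpd (DMSO) 24 h, 37 °C, 5% CO2; Amplite luciferase reagent 10 min RT; luminescence readout. qHTS format.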
ELG1 DNA repair – inhibitors of ELG1-dependent DNA repair in HEK293T cells; HEK293T ELG1-luciferase reporter, luminescence, 16 h; DNA damage induced by 5-fluorouridine; Potency, µM (highest dose often 46.1 µM), for the others: at the highest dose activity change, negative = inhibition, actives largely listed as inhibitors; 330,000 tested, 2.3% active; further: on the % scale 0 is the no-effect control and ±100 the full control effect; nearly all actives have a fitted effect of over 55% in size
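HEK293T cells expressing luciferase-tagged ELG1 (2,000/well) received 5-Fluorouridine plus compound or DMSO for 16 hr at 37 °C. Luciferase was read by ONE-Glo luminescence after 30 min at room temperature.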
SMN2 splice enh – SMN2 splice variant enhancement; AID 1458; 210,000 tested, 2.8% active; HEK293 SMN2-luciferase splicing reporter, luminescence, 30-36 h; Potency, µM (top dose mostly 46.1 µM), without a hit: top-dose activity change, positive = activation, actives largely listed as activators; further: % of control where 0% means no effect; nearly all actives have a fitted effect of over 55% in size
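qHTS luciferase splicing reporter: luminescence rises when SMN2 exon 7 is included in transfected HEK293 cells. Compound exposure lasted 30-36 h at 37C, with 4.5 mM final sodium butyrate as control, followed by a ONE-Glo read.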
FLuc modulator – counter-screen for miR-21 project: firefly luciferase inhibitors or activators; P08659; purified FLuc, Km substrates, luminescence inhibition; Potency, µM (highest dose often 57.5 µM), for the others: top-dose activity change, negative = inhibition, hits mostly inhibitors; 360,000 tested, 6.9% active; AID 588342;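 further: plate controls were vehicle for no effect and reference inhibitor for full effect; nearly all actives have a fitted effect of over 55% in size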
Target sequence (P08659 whole entry, looked up): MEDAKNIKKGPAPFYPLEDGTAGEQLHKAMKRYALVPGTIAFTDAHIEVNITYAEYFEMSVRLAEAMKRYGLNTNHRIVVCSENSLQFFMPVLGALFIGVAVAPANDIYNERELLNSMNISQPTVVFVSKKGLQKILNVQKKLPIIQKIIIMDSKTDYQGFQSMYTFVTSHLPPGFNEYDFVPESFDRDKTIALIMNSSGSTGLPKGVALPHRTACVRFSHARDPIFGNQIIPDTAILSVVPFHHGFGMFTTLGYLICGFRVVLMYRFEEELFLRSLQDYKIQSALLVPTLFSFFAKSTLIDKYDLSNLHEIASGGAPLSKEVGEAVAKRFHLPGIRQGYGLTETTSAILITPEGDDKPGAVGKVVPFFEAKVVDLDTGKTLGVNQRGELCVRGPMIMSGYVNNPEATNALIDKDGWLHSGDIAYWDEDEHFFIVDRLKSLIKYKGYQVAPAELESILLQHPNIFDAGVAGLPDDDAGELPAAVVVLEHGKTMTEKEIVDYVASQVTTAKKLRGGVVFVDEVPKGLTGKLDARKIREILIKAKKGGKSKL
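Purified P. pyralis luciferase (10nM final) with 10uM D-luciferin and 10uM ATP (Km levels) in 50mM Tris acetate pH 7.5, 10mM Mg acetate, 0.01% Tween-20, 0.05% BSA; qHTS 6-point titration, ~60 µM downward; luminescence read.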
Starred values were filed as active, the others as inactive; ? = inconclusive; / = not tested or not shown; [ ] = remark or other dose. The call rests on the fitted dose curve; in most records, active means well fitted curve in the direction sought with a large enough effect; inconclusive means small, poorly fitted or top-dose-only effect, or another doubt; inactive means no such curve, though single readings can be large; an effect the other way counts as inactive or inconclusive. Potency means the concentration at half of the fitted maximal effect.

SMILES | ELG1 genotoxic | Rab9 prom act | NPC1 promoter act | ELG1 DNA repair | SMN2 splice enh | FLuc modulator
Cc1cccc2sc(N(Cc3cccnc3)C(=O)C3CCCCC3)nc12 | / | / | / | / | / | 1%
COC(=O)C1C(=O)C2=C(CC1C)NC(C)=C(C(=O)OCCOc1ccccc1)C2c1ccc(C)o1 (configuration not stated) | -7% | -3% | -7% | 23µM* | -10% | -9%
CC(=O)CCC1CC(c2ccc(Cl)cc2)=NO1 (configuration not stated) | ? | 1.4µM* | 1.1µM* | ? | / | 7.6µM*
COc1ccc(N2CCN(C(CNC(=O)c3cccc(OC)c3)c3cccnc3)CC2)cc1 (configuration not stated) | / | / | / | / | / | -11%
O=C(CSc1nccn1-c1ccc(Cl)cc1)Nc1nc2ccccc2s1 | / | / | / | / | / | -6%
N#Cc1cc2c(nc1SCC(N)=O)CCCCC2 | ? | 3.2µM* | 4µM* | ? | 25µM* | -14%
Cc1ccnc(N(C(=O)Nc2ccccc2)C2=NCC(C)(C)S2)c1 | ? | ? | 2.5µM* | ? | / | 19µM*
COc1cccc(/C=C2\SC(=S)N(CCCC(=O)N3CCCC3)C2=O)c1 | -7% | -17% | -12% | -17% | / | 17µM*
CCC1CCCCN1S(=O)(=O)c1ccc(N2CCCCS2(=O)=O)cc1 (configuration not stated) | / | / | / | / | / | 1%
COc1cc2c(cc1OC)/C(=C/C(=O)c1ccc(C)cc1)NCC2 | 7% | 6% | -2% | -9% | / | 17µM*
O=C(CSc1ccc(Br)cc1)N1CCN(C(=O)c2ccco2)CC1 | -4% | -6% | -1% | -3% | -7% | -5%
O=C1C(=O)N(C2CCN(S(=O)(=O)c3ccc(F)cc3)CC2)CCN1Cc1ccccc1 | / | / | / | / | / | -1%
O=C(Nc1ccccc1C(=O)O)c1cccc(S(=O)(=O)N2CCCC2)c1 | / | / | / | / | 6% | 12µM*
CC(NCC(=O)Nc1ccccc1C(=O)NC1CC1)c1ccco1 (configuration not stated) | 0% | 5% | -13% | 17% | / | 2%
C(=N\NC1=Nc2cccc3cccc1c23)/c1cccnc1 | ? | 2.5µM* | 3.5µM* | ? | 11µM* | 4.8µM*
Brc1ccc(C2=Nc3ccccc3C(c3ccncc3)=NN2)cc1 | 3% | -1% | -2% | 3% | / | -10%
C/C=C/C=C\C(=O)Nc1cccc(C2=NOC3(C2)C[C@H](C(N)=O)N(C(=O)CC#N)C3)c1 (some centres not stated) | 4% | 1% | 9% | 24% | / | ?
Cc1cc(C)cc(NC(=O)Cn2c(=O)n(-c3ccc(C)c(C)c3)c(=O)c3oc4ccccc4c32)c1 | / | / | / | / | / | -10%
Cc1ccc(S(=O)(=O)Nc2cc(Cl)ccc2-n2cncn2)cc1 | 4% | -1% | -2% | 18% | / | -1%
CCCC(=O)Nc1nnc(/C=C/c2ccc(OC)cc2)s1 | 2% | 17% | 22% | 0% | / | ?
Cc1ccc2nc(/C(C#N)=C\c3ccc([N+](=O)[O-])o3)[nH]c2c1 | 1% | -28% | -36% | -17% | -97% | -15%
Cc1cc(NC(=O)CCSc2ccccc2)ccc1Br | ? | 20% | 14% | ? | ? | 24µM*
O=C(COc1ccccc1)Nc1nnc(-c2ccc3c(c2)CCCC3)o1 | 18µM* | ? | ? | ? | ? | ?
O=C(N/N=C/c1ccc(N2CCOCC2)cc1)c1ccccn1 | ? | 2.2µM* | 2.5µM* | ? | / | 6.7µM*
c1ccc(-c2c3ccccc3nc3[nH]c4ccccc4c23)cc1 | 2% | -2% | 0% | 5% | -19% | -22%
SMILES | ELG1 genotoxic | Rab9 prom act | NPC1 promoter act | ELG1 DNA repair | SMN2 splice enh | FLuc modulator
Cc1ccc2oc(-c3ccco3)nc2c1 | ? | ? | ? | ? | 18% | 4.8µM*
COc1ccc(-c2cn(Cc3ccc4c(c3)C(=O)c3ccccc3C4=O)nn2)cc1 | 12% | -3% | 0% | -7% | / | -2%
CC(C)Cn1c(N)c(C(=O)COC(=O)Cc2cccs2)c(=O)n(C)c1=O | -3% | -5% | 2% | -9% | / | 5%
Cc1ccc2cc(CN(Cc3ccco3)S(=O)(=O)c3c(C)ccc4nsnc34)c(=O)[nH]c2c1 | -14% | -2% | 1% | ? | 35µM* | -13%
CCn1nnc2cc(C(=O)Nc3ccc(C)c(Cl)c3)ccc21 | / | / | / | / | / | 4%
CC(=O)N1CCCc2cc(S(=O)(=O)NCc3ccccc3Cl)ccc21 | / | / | / | / | / | -2%
COc1ccc(Cl)cc1-c1nc(-c2ccc(Br)o2)no1 | 4% | ? | ? | ? | ? | 3%
CCOC(=O)CCSc1nc(C)c2cc(OC)ccc2n1 | ? | ? | ? | ? | 12% | 13µM*
N#C/C(=C\c1ccc2c(c1)OCCO2)C(=O)Nc1ccc(C(=O)O)cc1 | ? | 15%[1.84 µM] | 21% | ? | / | 0.34µM*
CCSc1nnc(NC(=O)/C=C/c2ccco2)s1 | ? | 4µM* | ? | ? | 11µM* | -8%
COc1cc(/C=N/NC(=O)c2ccncc2)ccc1OC(=O)c1ccccc1Cl | -3% | -12% | -6% | -6% | -1% | ?
O=c1/c(=C/c2ccccn2)sc2nc3ccccc3n12 | 0.82µM* | ? | ? | ? | 13µM* | 0.13µM*
COc1ccccc1NC(=O)c1ccc2c(Cl)c3c(nc2c1)CCCC3 | / | / | / | / | 1% | 7.6µM*
c1ccc2nc(-c3ccncc3)ccc2c1 | ? | ? | ? | ? | 20% | ?
Cn1c(CNc2ccc(F)cc2)nc2ccccc21 | 16µM* | 2.2µM* | 2.2µM* | ? | / | 9.5µM*
c1ccc2nc(-c3ccc(N4CCOCC4)cc3)ccc2c1 | ? | 0.1µM* | 0.25µM* | ? | ? | 0.27µM*
S=C(c1ccc(-c2ccc(Cl)cc2Cl)o1)N1CCCC1 | 10% | ? | ? | 15% | / | 11µM*
CCc1ccc(NC(=O)C(=O)NCc2ccccn2)cc1 | ? | 3.5µM* | ? | ? | / | 19µM*
O=C(Nc1nnc(-c2ccc(Br)cc2)o1)c1cccc(N2C(=O)CCC2=O)c1 | 2% | 0% | 1% | 20% | / | 12µM*
CCn1nc(-c2ccccc2)c(-c2ccccc2)c(C(=O)Nc2ccc(NC(C)=O)cc2)c1=O | / | / | / | / | 5% | -18%
